These results are taken from PubChem BioAssay (NCI).

What all share (assay): NCI-60 one-dose screen, 48 h (100 = growth as untreated, 0 = no growth, -100 = all killed)
Common to all, as to settings: 10 µM unless noted

The subject of test [1] is HCT-15 colon.
Test [2] deals with HT29 colon.
Test [3] has as its system SNB-75 CNS.
Test [4] concerns SNB-19 CNS.
Test [5] has as its system U251 CNS.
The subject of test [6] is PC-3 prostate.
Test [7] concerns SK-MEL-5 melanoma.
Test [8] has as its system UACC-62 melanoma.
Test [9] has as its system LOX IMVI melanoma.
In test [10] the test system is SK-MEL-28 melanoma.
In test [11] the test system is SK-MEL-2 melanoma.
The test system of test [12] is EKVX NSCLC.
Test [13] has as its system SN12C renal.
The subject of test [14] is UO-31 renal.
Test [15] has as its system TK-10 renal.
For test [16], the system named is ACHN renal.
Test [17] has as its system CAKI-1 renal.
Test [18] deals with A498 renal.
The subject of test [19] is CCRF-CEM leukemia.
For test [20], the system named is MOLT-4 leukemia.

The panel holds about 83,000 compounds, 20% with a hit somewhere; the sample as a whole holds those more often.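 In brief: 96-well plates, 48 h treatment, single concentration, percent growth endpoint.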 Unmarked numbers belong to inactive results. The source made the active and inactive calls. How the source made its calls: active means growth percent below 10; inactive means the rest.

For `Cc1nn(-c2ccccc2)c(/N=C/N(C)C)c1/C=C/C(=O)c1ccc(Cl)cc1`, the growth in test [1] is 62.7%; in test [2], 95.4%; in test [3], 91.6%; in test [4], 100%; in [5] it was 95.1%; in test [6] it was 85.9%. Besides, the growth is 89.3% in test [7]; 88.3% in [8]; 49% in test [9]; 89.6% in [10]; 99.4% in test [11]; 77.4% in test [12]. In addition, the growth is 82.5% in test [13]; 78.1% in test [14]; 104% in test [15]; 102% in test [16]; 50.4% in test [17]; 92.6% in [18]. Moreover, the growth was 66.6% in test [19] and 60.9% in [20].

Regarding `CC1COCC(C)N1C1=C(Cl)C(=O)c2ccccc2C1=O` (stereo not given), the growth is 36.6% in [1]; 89.7% in test [2]; 120% in test [3]; 96.4% in test [4]; 45.6% in [5]; 47.2% in test [6]. The growth was 66.5% in test [7]; 76.6% in test [8]; 7.84% (active) in test [9]; 87% in [10]; 23.9% in test [11]; 89.9% in [12]. The growth in test [13] was 81.7%; in [14], 59%; in test [15], 75.7%; in [16], 28.9%; in test [17] it was 65.4%; in test [18], 109%. For the same molecule, the growth is 19.4% in test [19] and 9.7% (active) in [20].

`COc1ccc2nc3ccccc3c(NCc3ccc(F)cc3)c2c1`: the growth in [1] is 4.11% (active); in test [2], 0.209% (active); in test [3], 23.8%; in [4], 17.7%; in test [5], 22.1%; in test [6] it was 17.1%. Besides, the growth was -6.56% (active) in test [7]; 39.1% in test [8]; -66.7% (active) in test [9]; 35.3% in test [10]; 35% in test [11]; 22.4% in test [12]. In addition, the growth in test [13] is 17%; in [14] it was -8.18% (active); in test [15], 37.8%; in test [16] it was 5.65% (active); in test [17], 7.16% (active); in test [18], -8.16% (active). Also, the figures for the growth in test [19] and in test [20] were 18.4% and 0.544% (active), respectively.

Turning to `COc1ccc(/C(C)=C(\c2ccc(Cl)cc2)c2ccc(OCCN3CCCC3)cc2)cc1`, the growth was 7.96% (active) in test [1]; -18.1% (active) in [2]; 91.4% in test [3]; 52.1% in [4]; 19.4% in test [5]; 32.7% in test [6]. In addition, the growth is -63.2% (active) in test [7]; -0.373% (active) in [8]; -46.5% (active) in [9]; -16.8% (active) in test [10]; 40.6% in test [11]; 61.2% in [12]. Moreover, the growth in test [13] is 66.5%; in test [14], 35.2%; in test [15], 69.5%; in [16], 60.1%; in test [17] it was 24.4%; in [18], 79.1%. Further, the growth in test [19] was 29.1%; in [20], 23.4%.

With `COc1ccc(C2=Nc3c(N)ncnc3NC(c3cccc(Nc4ccnc5cc(C(F)(F)F)ccc45)c3)C2)cc1` (stereo not given), the growth in test [1] is 32.4%; in test [2] it was 42.6%; in [3], 56.7%; in [4], 68.2%; in test [5], 54.5%; in test [6], 42.2%. The growth in test [7] was 51.8%; in test [8], 76.1%; in [9], 61.8%; in [10], 84%; in test [11] it was 73.7%; in test [12] it was 54%. Moreover, the growth was 63.9% in [13]; 45.2% in [14]; 95.6% in test [15]; 78.8% in test [16]; 61.5% in [17]; 65.2% in [18]. In addition, the growth in [19] is 42.4%; in [20], 19.7%.

Take `COc1cc(/C=C2\CN(S(=O)(=O)c3ccc(C)cc3)C/C(=C\c3cc(CN4CCCCC4)c(O)c(OC)c3)C2=O)cc(CN2CCCCC2)c1O`: the growth in [1] is -86.1% (active); in test [2], -66.5% (active); in test [3], -83.9% (active); in test [4], -57.7% (active); in test [5], -89.6% (active); in [6] it was -39.9% (active). Moreover, the growth in test [7] was -88.9% (active); in test [8], -63.5% (active); in [9] it was -74.5% (active); in [10] it was -85.8% (active); in [11], -73.7% (active); in [12], -81% (active). Besides, the growth is -76.5% (active) in test [13]; -89.1% (active) in [14]; -93.4% (active) in test [15]; -98.9% (active) in test [16]; -89% (active) in test [17]; 90% in test [18]. Besides, the growth in [19] is -6.3% (active); in [20] it was -23.7% (active).

As for `Cn1c(=O)c2c(c3ccccc31)OC(N)=C(C#N)C21C(=O)c2ccccc2C1=O`, the growth is 96.1% in test [1]; 102% in test [2]; 76.8% in [3]; 88.2% in [4]; 101% in test [5]; 80.8% in test [6]. Also, the growth was 94.9% in test [7]; 89.8% in [8]; 97.5% in test [9]; 104% in test [10]; 107% in test [11]; 86% in test [12]. The growth in test [13] is 90.1%; in [14], 61.4%; in test [15], 127%; in [16], 97%; in test [17], 84.2%; in test [18], 82.8%. The growth in [19] was 103%; in test [20] it was 112%.

Take `N=C(N)SCc1cccc2c(CSC(=N)N)cccc12`: the growth in test [1] was 108%; in test [2], 108%; in [3], 91.7%; in test [4], 93.5%; in test [5], 89.2%; in test [6], 97.4%. The growth in [7] is 109%; in test [8], 96.6%; in [9] it was 97.7%; in test [10], 109%; in test [11], 106%; in [12] it was 107%. Further, the growth in [13] is 94%; in [14], 84.9%; in [15], 106%; in test [16], 108%; in [17] it was 94.4%; in test [18], 87.2%. Further, the growth in [19] and in test [20] was 119% in each case.

Consider `O=C(Cn1nnc([N+](=O)[O-])n1)c1ccccc1`, for which the growth is 80.5% in test [1]; 66.4% in [2]; 67.9% in test [3]; 116% in [4]; 106% in test [5]; 79.8% in [6]. Further, the growth in test [7] was 84.1%; in [8] it was 68.8%; in [9], 59.6%; in test [10], 110%; in test [11], 73.3%; in [12] it was 100%. Moreover, the growth was 102% in test [13]; 85.1% in test [14]; 92% in [15]; 107% in test [16]; 77.7% in test [17]; 48.6% in test [18]. In addition, the growth was 58.6% in [19] and 95.3% in test [20].

`N#C/C(=C\c1ccc(Br)cc1)c1cc2ccccc2[nH]1`: the growth in test [1] was 94%; in test [2] it was 109%; in test [3], 104%; in test [4], 94.5%; in [5] it was 95.1%; in test [6], 84.7%. For the same molecule, the growth in [7] was 97.4%; in test [8], 87.8%; in test [9] it was 95.3%; in test [10], 103%; in test [11], 114%; in [12] it was 91%. Further, the growth was 97.6% in test [13]; 86.8% in [14]; 119% in [15]; 102% in [16]; 92.7% in [17]; 89.1% in test [18]. The growth in test [19] was -42.4% (active); in [20], 84.5%.

Take `O=C(/C=C/c1cccc(Cl)c1)c1cccc(OCCCCOc2cccc(C(=O)/C=C/c3cccc(Cl)c3)c2)c1`: the growth in test [1] was 83.6%; in [2], 76.1%; in test [3] it was 77.8%; in [4], 91%; in test [5] it was 68.7%; in test [6] it was 92.2%. Further, the growth is 98.6% in test [7]; 72.8% in [8]; 30.5% in [9]; 99.2% in test [10]; 103% in [11]; 106% in [12]. Further, the growth in test [13] is 92.9%; in [14], 72%; in test [15], 109%; in test [16] it was 100%; in [17], 75.7%; in test [18], 96.9%. The results for the growth in test [19] and in test [20] were 84.4% and 89%, respectively.

For `COc1cc2c(c(OC)c1OC)C(=O)CC(c1cccc(NC(=O)c3ccccc3Br)c1)O2` (stereo not given), the growth is 88.6% in [1]; 97.1% in test [2]; 93.3% in test [3]; 95.5% in [4]; 91.5% in [5]; 77.9% in test [6]. Also, the growth in [7] is 86.1%; in [8] it was 72.2%; in [9], 93.4%; in [10], 111%; in [11] it was 75.8%; in test [12] it was 102%. In addition, the growth in test [13] is 91.5%; in [14] it was 77.3%; in [15], 97.1%; in test [16], 93%; in [17], 109%; in [18], 75.9%. For the same molecule, the growth is 73.1% in test [19] and 69.6% in [20].

`CCCCCCNc1nc(NCCCCCC)c2[nH]c(NCCCCCC)nc2n1`: the growth is 88.1% in [1]; 36.6% in test [2]; -8.09% (active) in test [3]; 89.8% in [4]; -32.8% (active) in test [5]; 18.7% in test [6]. Also, the growth was 78.1% in test [7]; 81.2% in [8]; 1.23% (active) in test [9]; 98.2% in test [10]; 30.2% in test [11]; 44% in test [12]. Besides, the growth in test [13] was 26.5%; in test [14] it was 80.9%; in test [15] it was 116%; in test [16] it was 100%; in test [17], 74.1%; in [18], 40.3%. The growth in test [19] is -29.6% (active); in [20] it was -12.5% (active).

For the molecule `Cc1ccc2[nH]c(-c3ccc(S(C)(=O)=O)cc3)c(/C=N/N=C(N)N)c2c1`, the growth in test [1] was 35.3%; in [2] it was 16.7%; in test [3], 65.4%; in test [4], 57.1%; in test [5], 33.4%; in [6], 39.9%. The growth is 29.1% in test [7]; 41.5% in [8]; 47.3% in test [9]; 71.2% in test [10]; 43.2% in test [11]; 90.2% in test [12]. Further, the growth in [13] was 56.9%; in [14] it was 60%; in [15] it was 90.9%; in test [16], 63%; in test [17], 52.3%; in test [18], 38.2%. The growth is 37.2% in test [19] and 41.6% in test [20].
